# Data as given in PubChem BioAssay.
# Calls of active or inactive are those of the source. Rule as the data show it, unless noted: active = inhibition above about 42%; inactive = the rest.
# Legend:
# [1] = StAR promoter reporter inhibitors, counter-screen for LRH-1 inverse agonist project, cell-based, luminescence, high throughput (AID 651611; in the data active = inhibition above about 28%); details: StAR promoter luciferase reporter counterscreen, at 3.6 µM, stronger effect = higher value
# [2] = molecular target: Nuclear receptor subfamily 5 group A member 2 (Homo sapiens) (UniProt O00482); assay: NR5A2 activity suppression in reporter cells – cell-based, luminescence, confirmation (AID 651613); details: cell-based LRH-1 luciferase reporter, inverse agonism; at 3.6 µM; stronger effect = higher value;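 also: HEK293T cells co-transfected with LRH-1 and StAR promoter luciferase reporter; 0% = vehicle wells and 100% = parental cells lacking receptor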
# Nuclear receptor subfamily 5 group A member 2 (Homo sapiens), sequence (O00482 whole entry, looked up): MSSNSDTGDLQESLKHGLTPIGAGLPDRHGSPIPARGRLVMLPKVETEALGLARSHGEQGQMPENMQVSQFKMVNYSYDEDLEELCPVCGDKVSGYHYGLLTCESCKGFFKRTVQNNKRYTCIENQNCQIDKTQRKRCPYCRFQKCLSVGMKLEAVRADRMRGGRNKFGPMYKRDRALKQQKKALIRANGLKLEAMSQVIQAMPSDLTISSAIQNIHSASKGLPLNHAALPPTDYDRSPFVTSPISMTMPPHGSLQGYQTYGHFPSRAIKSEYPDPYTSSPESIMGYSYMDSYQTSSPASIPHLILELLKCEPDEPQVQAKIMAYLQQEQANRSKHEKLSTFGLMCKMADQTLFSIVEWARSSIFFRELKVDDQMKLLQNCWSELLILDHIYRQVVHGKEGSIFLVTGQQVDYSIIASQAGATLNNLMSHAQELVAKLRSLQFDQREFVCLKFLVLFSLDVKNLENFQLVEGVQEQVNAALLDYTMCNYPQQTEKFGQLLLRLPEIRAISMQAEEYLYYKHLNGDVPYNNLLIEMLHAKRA
# [3] = molecular target: Steroidogenic factor 1 (Homo sapiens) (UniProt Q13285); assay: inverse agonism at SF1 nuclear receptor – cell-based, luminescence, high throughput, counter-screen for LRH-1 inverse agonist project (AID 651614; in the data active = inhibition above about 44%;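 also: cells cotransfected with StAR promoter reporter and SF1 expression vector; 0% = vehicle on cells with receptor and 100% = vehicle on cells lacking receptor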); details: cell-based SF1 luciferase reporter, at 3.6 µM, stronger effect = higher value
# Steroidogenic factor 1 (Homo sapiens), sequence (Q13285 whole entry, looked up, the tested form may be a part): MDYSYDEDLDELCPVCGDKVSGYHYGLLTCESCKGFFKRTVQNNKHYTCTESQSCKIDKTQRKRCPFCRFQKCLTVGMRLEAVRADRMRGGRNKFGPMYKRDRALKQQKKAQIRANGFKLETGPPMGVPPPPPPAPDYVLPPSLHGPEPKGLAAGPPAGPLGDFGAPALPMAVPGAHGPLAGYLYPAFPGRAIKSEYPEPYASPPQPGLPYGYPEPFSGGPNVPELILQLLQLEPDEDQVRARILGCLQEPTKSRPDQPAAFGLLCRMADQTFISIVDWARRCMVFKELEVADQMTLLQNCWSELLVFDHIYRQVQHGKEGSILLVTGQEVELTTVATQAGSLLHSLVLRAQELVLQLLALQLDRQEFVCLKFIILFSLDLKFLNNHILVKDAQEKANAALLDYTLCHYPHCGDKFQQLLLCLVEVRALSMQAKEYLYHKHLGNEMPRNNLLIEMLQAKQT
# [4] = compounds suppressing VP16-driven luciferase signal – cell-based, luminescence, high throughput, counter-screen for LRH-1 inverse agonist project (AID 651615; in the data active = inhibition above about 33%); details: Gal4-VP16 luciferase reporter cells, at 3.6 µM, stronger effect = higher value
SMILES,inhibition [1],inhibition [2],inhibition [3],inhibition [4]
CC(=O)Nc1cc(-c2ccc(S(C)(=O)=O)cc2)cn2c(-c3ccc(F)cc3)cnc12,17.4% (inactive),53.4% (active),33.3% (inactive),-7.42% (inactive)
Cc1cc(C)nc(NC(=O)c2ccc([N+](=O)[O-])o2)n1,17.2% (inactive),61.6% (active),53.4% (active),-11.8% (inactive)
COc1ccc(C2=Nn3c(nnc3-c3ccccc3OC)SC2)cc1OC,52.6% (active),58.7% (active),64% (active),11.1% (inactive)
COc1cc(C(=O)Nc2ccccc2C2COC(=O)C2=N)cc(OC)c1OC (stereo not drawn),8.92% (inactive),45.5% (active),45.2% (active),-1.69% (inactive)
CC(=O)NC(Cc1c[nH]c2ccccc12)C(=O)OCC(=O)Nc1ccc2c(c1)OCO2 (stereo not drawn),12.4% (inactive),56.8% (active),56.7% (active),-12.7% (inactive)
CCN(Cc1ccccc1)c1ccc(/C=N/N2CCOCC2)cc1,-41.2% (inactive),26% (inactive),34.2% (inactive),-9.02% (inactive)
NC(=S)Nc1ccc(Oc2ccc(NC(N)=S)cc2)cc1,5.35% (inactive),31.2% (inactive),40% (inactive),-6.09% (inactive)
CCc1ccc(N2C=C(C(=O)OC)C(c3ccc(OC)cc3)C(C#N)=C2N)cc1 (stereo not drawn),48.9% (active),25.1% (inactive),45.3% (active),24.5% (inactive)
COc1ccc(NC(=O)Cn2nnc(C(=O)Nc3ccccc3C)c2N)cc1,5.36% (inactive),41.4% (active),37.6% (inactive),9.36% (inactive)
Nc1ccc(Oc2ccc(Cl)cc2)cc1,1.47% (inactive),35.2% (inactive),31% (inactive),-7.96% (inactive)
O=C(Nc1ccccc1)c1oc2ccccc2c1NC(=O)C1CC1,3.25% (inactive),52.8% (active),50.5% (active),1.67% (inactive)
CCOc1ccc(S(=O)(=O)NCc2ccncc2)cc1,25.8% (inactive),61.1% (active),59.4% (active),51.8% (active)
Cc1ccc(NC(=O)CSc2nnc(-c3n[nH]c4ccccc34)n2-c2ccccc2)c(C)c1,3.14% (inactive),60.5% (active),60.3% (active),4.59% (inactive)
CCOc1ccc(NC(=O)Cn2cc(C(=O)C3CC3)c3ccccc32)cc1,5.9% (inactive),44.1% (active),37.5% (inactive),-14.7% (inactive)
Cc1ccc(CNC(=O)c2ccc([N+](=O)[O-])o2)cc1,16.4% (inactive),57% (active),60.8% (active),-5.02% (inactive)
Cc1cc2ncn(/N=C/c3ccc([N+](=O)[O-])o3)c2cc1C,17.6% (inactive),69.1% (active),68.2% (active),-19.6% (inactive)
O=C(NNc1c(F)c(F)cc(F)c1F)C1CCN(S(=O)(=O)c2ccccc2F)CC1,-3.09% (inactive),8.61% (inactive),22.4% (inactive),4.32% (inactive)
COC(=O)c1ccc(NC(=O)CN2CCC(NC(=O)c3ccccc3F)CC2)cc1,23.6% (inactive),52.3% (active),44.1% (active),-4.8% (inactive)
CCOc1cc(/C=C2\C(=N)N3N=C(C)SC3=NC2=O)ccc1OCCOc1cccc(OC)c1,10% (inactive),39.7% (inactive),40.2% (inactive),6.87% (inactive)
O=C(N/N=C/c1ccc([N+](=O)[O-])o1)c1ccc2c(c1)OCO2,37.2% (active),78.3% (active),91.2% (active),-5.58% (inactive)
Cc1ccc(C)c(-c2cc(C(=O)N/N=C/c3cccnc3)c3ccccc3n2)c1,9.19% (inactive),51.1% (active),44.9% (active),5.29% (inactive)
CC(=O)Nc1ccc(N=c2cc([N+](=O)[O-])cc(Cl)n2O)cc1,14.3% (inactive),59.6% (active),57.8% (active),-3.98% (inactive)
Cc1c(C)c2ccc(OCC(=O)N3CCN(C(=O)C4COc5ccccc5O4)CC3)cc2oc1=O (stereo not drawn),14.4% (inactive),60.4% (active),59.1% (active),-17.1% (inactive)
c1ccc2c(c1)C1=NCCN1c1ccccc1-2,20% (inactive),104% (active),50.2% (active),87.8% (active)
Cc1cc(-n2c(C)cc(C(=O)CSc3ncnc4ccccc34)c2C)no1,8.06% (inactive),67.2% (active),61.3% (active),36.9% (active)
COc1cccc(NC(=O)N(C)C[C@H]2Oc3cc(C#Cc4ccncc4)ccc3S(=O)(=O)N([C@H](C)CO)C[C@H]2C)c1,28% (active),50.6% (active),44.8% (active),-37% (inactive)

SMILES,inhibition [1],inhibition [2],inhibition [3],inhibition [4]
O=c1[nH]c2cc3ccccc3cc2nc1-c1nnnn1C1CCCC1,33.8% (active),33.4% (inactive),44.6% (active),8.72% (inactive)
COc1cc([N+](=O)[O-])ccc1NC(=O)C[n+]1ccccc1,15.1% (inactive),58.8% (active),55.6% (active),3.98% (inactive)
CC(=O)Nc1cc(-c2cccc(F)c2)cn2c(-c3ccc(S(C)(=O)=O)cc3)cnc12,8.88% (inactive),50.2% (active),54.6% (active),-14.3% (inactive)
O=C(c1ccoc1)N1CCN(c2cc(-c3ccco3)nc3cc(-c4ccccc4)nn23)CC1,46.1% (active),50.1% (active),48% (active),19.7% (inactive)
COc1ccc(CCNC(=O)COC(=O)C2CC2C)cc1 (stereo not drawn),3.36% (inactive),47.1% (active),48.6% (active),2.63% (inactive)
COc1ccc(S(=O)(=O)N2CCOCC2)cc1N=Nc1sc(N)nc1-c1ccccc1,36.4% (active),60.7% (active),66.3% (active),-3.07% (inactive)
CCOc1ccc(CCNC(=O)COC(=O)CCC(=O)c2cccs2)cc1OCC,-0.72% (inactive),45.3% (active),51% (active),-6.57% (inactive)
CN(C)c1ccc(NC(=O)CSc2nnc(-c3ccco3)c(-c3ccco3)n2)cc1,14.1% (inactive),54.9% (active),47.8% (active),-2.61% (inactive)
Cc1ccc[n+](CC(=O)Nc2ccc([N+](=O)[O-])cc2)c1,12.6% (inactive),63.1% (active),57% (active),-13.3% (inactive)
O=C(COc1ccc(F)c(Cl)c1)Nc1ccc(N2CCOCC2)cc1,3.59% (inactive),36% (inactive),39% (inactive),3.92% (inactive)
O=C(CSc1nc(=O)n2cc(Cl)ccc2n1)Nc1ccc2c(c1)OCCO2,3.01% (inactive),47.8% (active),44.1% (active),-4.83% (inactive)
COc1cc2cc(C(=O)NC(C)c3cccc4ccccc34)c(N)nc2cc1OC (stereo not drawn),34.5% (active),43.9% (active),59.1% (active),23.9% (inactive)
COC(=O)c1c(NC(=O)c2ccc([N+](=O)[O-])o2)sc2c1CCN(C(C)C)C2,28% (active),45.3% (active),44.1% (active),0.53% (inactive)
COC(=O)c1cc2c(-c3ccccc3)cc3ccccn3c-2c1C(=O)OC,11.5% (inactive),62.3% (active),54.5% (active),0.7% (inactive)
O=C(COC(=O)c1cccc(O)c1)Nc1ccc(N2CCOCC2)cc1,13.6% (inactive),54.3% (active),54.6% (active),-6.64% (inactive)
CN1CC(=O)N(CC(=O)Nc2ccc(N3CCOCC3)cc2)C1=O,18.7% (inactive),63.9% (active),65.2% (active),-10.9% (inactive)
CCOC(=O)C(C)Oc1cccc2c(=O)n(CC(=O)Nc3ccc4c(c3)OCCO4)ccc12 (stereo not drawn),5.33% (inactive),58.5% (active),51.7% (active),-1.21% (inactive)
C#CCN(C[C@@H]1[C@@H](OC(=O)NCc2ccc(OC)c(OC)c2)[C@@H](OC(=O)NCc2ccc(OC)c(OC)c2)Cn2c(=O)ccc(=O)n21)S(=O)(=O)c1ccc(C)cc1,16.6% (inactive),40% (inactive),35.7% (inactive),10.2% (inactive)
COc1cc(-c2cnc3c(NC=O)cc(-c4ccccc4Cl)cn23)cc(OC)c1OC,64.9% (active),45.6% (active),62.6% (active),-21.3% (inactive)
O=C(C[n+]1ccc(Cc2ccccc2)cc1)Nc1ccc([N+](=O)[O-])cc1Cl,5.98% (inactive),54.7% (active),45.6% (active),5.52% (inactive)
Cc1ccccc1C(=O)O/N=C/c1c(N2CCOCC2)n(C)c2ccccc12,76.4% (active),84.3% (active),91.4% (active),58.8% (active)
O=C(NCc1ccc2c(c1)OCO2)c1nn(-c2ccccc2)c(=O)c2ccccc12,4.72% (inactive),52.2% (active),53.3% (active),-2.13% (inactive)
Cn1ncc(Cl)c1C(=O)NCc1ccc2c(c1)OCO2,-2.54% (inactive),45.4% (active),50.1% (active),15.7% (inactive)
COc1ccccc1-c1cc(NC(C)=O)c2ncc(-c3ccc(S(C)(=O)=O)cc3)n2c1,23.8% (inactive),49.3% (active),48.6% (active),-21.1% (inactive)
COc1ccc(C(NC(=O)C(C)C)c2ccc3cccnc3c2O)cc1 (stereo not drawn),84.5% (active),103% (active),91.8% (active),87.7% (active)
COc1ccc2nc(N3CCN(C(=O)c4ccc([N+](=O)[O-])o4)CC3)sc2c1,0.52% (inactive),64.3% (active),61.8% (active),-44.3% (inactive)
